Test results taken from PubChem BioAssay (NCATS).
Results filed as inconclusive are left out. Unless noted, calls follow the shape of the dose curve; as a rule, active = well fitted curve in either direction with a large enough effect (not every such curve was filed as active); inconclusive = small, poorly fitted or top-dose-only effect, or another doubt; inactive = flat fitted curve, though single readings scatter.

How the values were obtained:
[1] = AP1 Signaling Pathway (AID 357); details: ME-180 AP-1-bla reporter, EGF-induced, beta-lactamase ratio, 5 h; at 17.2 µM (top of the series) unless noted;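 also: ME-180 reporter cells stimulated with EGF at its EC50 level; % is scaled to controls: 0 for no effect and ±100 for the full control effect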
How it was run: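 Cells are seeded overnight, exposed to compound titrations and an EC50 level of EGF for 5 hours at 37 °C, then loaded with CCF4 dye for 2.5 hours. Beta-lactamase activity under the AP-1 element is read as a blue/green ratio.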

[2] = NFAT Signaling Pathway (AID 444); details: Jurkat NFAT-bla M1, carbachol, beta-lactamase ratio, 5 h; at 17.2 µM (top of the series) unless noted;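 also: carbachol stimulus at about its EC50 of 1 µM final; % is scaled to controls: 0 for no effect and ±100 for the full control effect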
How it was run: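 Jurkat cells carrying an NFAT-driven β-lactamase reporter and co-transfected muscarinic M1 receptor were treated with compound plus carbachol (1 uM final, an EC50 level) for 5 h at 37 °C. CCF4 loading followed for 1 h at RT; 460/530 nm ratio gave %activity.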

[3] = Stat Signaling Pathway (AID 446); details: ME-180 SIE beta-lactamase reporter, IL-6 stimulated, 5 h; at 17.2 µM (top of the series) unless noted;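 also: ME-180 cervical cancer cells given 40 pM IL-6 alongside compound; SIE-controlled beta-lactamase reporter measured as 460/530 nm FRET emission ratio; % is scaled to controls: 0 for no effect and ±100 for the full control effect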
How it was run: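 Screening format detects activators and inhibitors alike: ME-180 SIE-bla cells stimulated at 40 pM IL-6 for 5 hrs with compound, then dual-emission beta-lactamase read at 405 nm excitation.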

[4] = target: Glucocorticoid receptor (Homo sapiens) (UniProt P04150); assay: GR-GFP Redistribution (AID 450;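 active = compounds whose dose series gives a full or clear partial fitted curve of increased nuclear translocation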; also: potency is read from the fitted curve at half-maximal effect)
Glucocorticoid receptor (Homo sapiens), sequence (P04150 whole entry, looked up): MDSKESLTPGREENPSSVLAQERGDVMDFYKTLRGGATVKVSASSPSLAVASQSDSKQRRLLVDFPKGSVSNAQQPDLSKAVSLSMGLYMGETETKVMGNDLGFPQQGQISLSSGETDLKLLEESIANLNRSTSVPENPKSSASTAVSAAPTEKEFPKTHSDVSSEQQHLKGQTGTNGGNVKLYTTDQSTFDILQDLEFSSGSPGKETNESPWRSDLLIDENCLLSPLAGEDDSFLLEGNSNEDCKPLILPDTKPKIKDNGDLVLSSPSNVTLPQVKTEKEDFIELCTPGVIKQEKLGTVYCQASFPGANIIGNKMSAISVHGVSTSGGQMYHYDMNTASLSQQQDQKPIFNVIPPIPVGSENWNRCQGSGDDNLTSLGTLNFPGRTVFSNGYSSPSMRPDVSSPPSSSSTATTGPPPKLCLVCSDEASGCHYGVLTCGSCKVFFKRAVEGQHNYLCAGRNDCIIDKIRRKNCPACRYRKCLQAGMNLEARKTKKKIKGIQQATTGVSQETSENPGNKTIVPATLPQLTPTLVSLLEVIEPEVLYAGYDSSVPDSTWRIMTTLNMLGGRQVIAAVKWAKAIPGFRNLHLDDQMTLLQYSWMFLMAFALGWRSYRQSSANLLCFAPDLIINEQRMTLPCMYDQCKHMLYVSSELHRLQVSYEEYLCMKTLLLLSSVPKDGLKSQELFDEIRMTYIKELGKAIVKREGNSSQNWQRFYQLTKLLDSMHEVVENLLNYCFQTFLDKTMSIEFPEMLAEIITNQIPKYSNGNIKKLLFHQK

COc1ccc(/C(O)=C2/C(=O)C(=O)N(Cc3ccco3)C2c2cccs2)cc1 (stereo not given)
inactive: activity change, negative = inhibition [1] 7% | activity change, negative = inhibition [2] -13.1% | activity, negative = inhibition [3] -19.8% | Potency [4] > 20.6 µM

Cn1c(Cn2cnc3ccccc32)nc2ccccc21
inactive: activity change, negative = inhibition [1] -1.15% | activity change, negative = inhibition [2] 3.95% | activity, negative = inhibition [3] -2% | Potency [4] > 20.6 µM

COc1ccc(C(=O)Nc2nc(N)n(-c3ccccc3)n2)cc1OC
inactive: activity change, negative = inhibition [1] -0.0315% | activity change, negative = inhibition [2] -1.36% | activity, negative = inhibition [3] 1.75% | Potency [4] > 20.6 µM

COc1cc(C2C3C(=O)N(c4ccc(F)cc4)C(=O)C3ON2c2ccccc2)ccc1O (stereo not given)
inactive: activity change, negative = inhibition [1] -17.6% | activity change, negative = inhibition [2] 0.386% | activity, negative = inhibition [3] -1.27% | Potency [4] > 20.6 µM

c1cc(-c2nnc3sc(C4CCCCC4)nn23)ccn1
inactive: activity change, negative = inhibition [1] -28.7% | activity change, negative = inhibition [2] -22.5% | activity, negative = inhibition [3] -15.8% | Potency [4] > 20.6 µM

O=C1CCC(=O)N1CNc1ccccn1
inactive: activity change, negative = inhibition [1] 10.7% | activity change, negative = inhibition [2] -7.64% | activity, negative = inhibition [3] 15.6% | Potency [4] > 20.6 µM

CCOC(=O)Cn1nc(C)c2ccccc2c1=O
inactive: activity change, negative = inhibition [1] 5.31% | activity change, negative = inhibition [2] 3.38% | activity, negative = inhibition [3] -2.19% | Potency [4] > 20.6 µM

O=C1CCC(=O)N1c1nc2n(n1)C(c1ccccc1)C=C(c1ccc(Br)cc1)N2 (stereo not given)
inactive: activity change, negative = inhibition [1] -22.1% | activity change, negative = inhibition [2] 3.81% | activity, negative = inhibition [3] -13.7% | Potency [4] > 20.6 µM

COc1ccccc1Nc1ncnc2c1cnn2-c1cccc(C)c1
inactive: activity change, negative = inhibition [1] -28.5% | activity change, negative = inhibition [2] -14.7% | activity, negative = inhibition [3] -6.58% | Potency [4] > 20.6 µM

O=c1/c(=C/c2ccccn2)sc2n1CN(c1ccccc1)CN=2
inactive: activity change, negative = inhibition [1] 0.239% | activity change, negative = inhibition [2] -24.9% | activity, negative = inhibition [3] 5.04% | Potency [4] > 20.6 µM

COC(=O)c1[nH]c2cc(OC)ccc2c1NC(=O)CN1CCC(C(N)=O)CC1
inactive: activity change, negative = inhibition [1] -3.69% | activity change, negative = inhibition [2] -2.98% | activity, negative = inhibition [3] 0.718% | Potency [4] > 20.6 µM

O=C(NCc1ccccc1)C1C(=O)N(Cc2ccccc2)C(=O)C1C1(O)CCCC1 (stereo not given)
inactive: activity change, negative = inhibition [1] -16.6% | activity change, negative = inhibition [2] 23.6% | activity, negative = inhibition [3] -6.02% | Potency [4] > 20.6 µM

CC(C)NCc1c(O)c(Br)cc2oc3c(c12)CCCC3
inactive: activity change, negative = inhibition [1] 28.5% | activity change, negative = inhibition [2] 0.46% | activity, negative = inhibition [3] 5.85% | Potency [4] > 20.6 µM

CC(NC(=O)CSc1nnc(COc2ccccc2)o1)c1ccccc1 (stereo not given)
inactive: activity change, negative = inhibition [1] -6.03% | activity change, negative = inhibition [2] -0.274% | activity, negative = inhibition [3] 2.03% | Potency [4] > 20.6 µM

COC(=O)c1ccc(Cn2nnc3c(sc4nc(N5CCOCC5)c5c(c43)CCCC5)c2=O)o1
inactive: activity change, negative = inhibition [1] 0.759% | activity change, negative = inhibition [2] -21.1% | activity, negative = inhibition [3] -4.56% | Potency [4] > 20.6 µM

C=C(C)CSc1nc(N)c2c3c(sc2n1)CCC3
inactive: activity change, negative = inhibition [1] -27.1% | activity change, negative = inhibition [2] -3.51% | activity, negative = inhibition [3] 4.14% | Potency [4] > 20.6 µM

CSc1nc2sc3c(c2c2nnnn12)CC(C)(C)OC3
inactive: activity change, negative = inhibition [1] -8.22% | activity change, negative = inhibition [2] -19.6% | activity, negative = inhibition [3] 15.4% | Potency [4] > 20.6 µM

O=C(O)c1ccc(COc2c(F)c(F)c(F)c(F)c2F)o1
inactive: activity change, negative = inhibition [1] 4.64% | activity change, negative = inhibition [2] -0.748% | activity, negative = inhibition [3] -10.8% | Potency [4] > 20.6 µM

CN(C)CCCN1C(=O)C(O)=C(C(=O)c2cc3ccccc3o2)C1c1ccccc1 (stereo not given)
inactive: activity change, negative = inhibition [1] 8.55% | activity change, negative = inhibition [2] -4.4% | activity, negative = inhibition [3] 1.48% | Potency [4] > 20.6 µM

O=c1c2c3c(sc2n2cnnc2n1C1CCCCC1)CCC3
inactive: activity change, negative = inhibition [1] -5.1% | activity change, negative = inhibition [2] -1.53% | activity, negative = inhibition [3] 22.2% | Potency [4] > 20.6 µM

Cc1ccc2[nH]c3c(N4CCOCC4)ncnc3c2c1
inactive: activity change, negative = inhibition [1] -7.05% | activity change, negative = inhibition [2] 18.4% | activity, negative = inhibition [3] -10.6% | Potency [4] > 20.6 µM

CCCCCOc1ccccc1C(=O)NCC(=O)O
inactive: activity change, negative = inhibition [1] 1.59% | activity change, negative = inhibition [2] 0.449% | activity, negative = inhibition [3] 9.43% | Potency [4] > 20.6 µM

O=C(c1nsnc1-c1ccccc1O)N1CCCCC1
inactive: activity change, negative = inhibition [1] 12.2% | activity change, negative = inhibition [2] 6.47% | activity, negative = inhibition [3] -2.4% | Potency [4] > 20.6 µM

CCC(NC(=O)NC1=NCCS1)(C(F)(F)F)C(F)(F)F
inactive: activity change, negative = inhibition [1] 8.03% | activity change, negative = inhibition [2] -10% | activity, negative = inhibition [3] 15.4% | Potency [4] > 20.6 µM

O=C(NCCO)c1cccc2c1C(=O)c1ccccc1-2
inactive: activity change, negative = inhibition [1] 9.17% | activity change, negative = inhibition [2] 2.44% | activity, negative = inhibition [3] 10.7% | Potency [4] > 20.6 µM
